MITF primary: MITF inhibitors, primary screen, biochemical, AlphaScreen, human; AlphaScreen MITF homodimerization, bead proximity signal; actives 0.91% (n = 650,000); inhibition, % at 2.6 µM; Microphthalmia-associated transcription factor (Homo sapiens), O75030; in the data active = inhibition above about 50%
Target sequence (O75030 whole entry, looked up): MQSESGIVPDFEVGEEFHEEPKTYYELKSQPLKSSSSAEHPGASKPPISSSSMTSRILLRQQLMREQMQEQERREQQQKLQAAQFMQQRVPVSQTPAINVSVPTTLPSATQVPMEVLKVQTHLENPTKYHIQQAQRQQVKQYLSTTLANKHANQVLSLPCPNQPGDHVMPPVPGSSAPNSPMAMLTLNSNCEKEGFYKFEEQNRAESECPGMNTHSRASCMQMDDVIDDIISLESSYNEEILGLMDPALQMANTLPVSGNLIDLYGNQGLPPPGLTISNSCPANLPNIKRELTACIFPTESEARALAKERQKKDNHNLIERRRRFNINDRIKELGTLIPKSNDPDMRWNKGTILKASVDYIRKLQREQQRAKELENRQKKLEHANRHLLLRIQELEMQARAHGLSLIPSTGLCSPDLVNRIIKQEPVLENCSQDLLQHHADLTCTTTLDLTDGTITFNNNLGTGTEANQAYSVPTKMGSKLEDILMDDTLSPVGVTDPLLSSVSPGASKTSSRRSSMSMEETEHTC
TEAD-YAP inh: TEAD-YAP interaction inhibition, primary screen, TEAD-YAP interaction inhibitor project, luminescence, HEK-TIYL cells. TEAD-Gal4/YAP UAS-luciferase luminescence. inhibition, % at 9.12 µM. actives 1.4% (n = 640,000). AID 1259422, 2018; in the data active = inhibition above about 32%
FBW7 act: FBW7 E3 ligase activators, primary screen, biochemical, AlphaScreen, human; F-box/WD repeat-containing protein 7 (Homo sapiens), Q969H0; AlphaScreen FBW7–phospho-cyclin E peptide binding, activator screen; normalized activity (activation), % at 26.1 µM; actives 0.13% (n = 650,000); AID 1259310, 2017; in the data active = normalized activity above about 1.9%;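 note: purified mutant Fbw7 with reduced substrate affinity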
GPR151 ag: activators of human GPR151, primary screen, cell-based, PathHunter beta-arrestin, luminescence; G-protein coupled receptor 151 (Homo sapiens), Q8TDV0; PathHunter beta-arrestin GPR151 cells; activation, % at 11.2 µM; actives 1% (n = 650,000); in the data active = activation above about 4.9%
Each line names hits and unclear results; the compound was inactive in the other large screens. A selection: hits, their analogues and other compounds. The true share with any hit is near 3.5%.

CCN(CC)C(=O)CSc1nc2ccccc2c2nc(-c3ccc([N+](=O)[O-])cc3)nn12	none
Nc1c(C(=O)N2CCCCC2)sc2nc(-c3cccs3)cc(C(F)(F)F)c12	FBW7 act 4.1
C/C(=N/NC(=O)c1cc(O)c(O)c(O)c1)c1ccc(F)cc1	MITF primary 59
CCOc1ccc(NC(=O)COC(=O)c2cc(=O)c3ccccc3o2)cc1	none
COc1ccc(-c2cnc3ccc(NCc4ccc5c(c4)OCO5)nn23)cc1	TEAD-YAP inh 36
Cc1nc2ccccn2c1-c1csc(Nc2ccc(S(N)(=O)=O)cc2)n1	none
Cc1ccc(S(=O)(=O)Nc2ccc(Cl)c3cccnc23)cc1	TEAD-YAP inh 58
CN(C)c1ccc(NC2=CC(=O)N(CCc3ccccc3)C2=O)cc1	none
CCC(=O)c1ccccc1OCCN1CCN(C)CC1	none
COC(=O)c1c(N2C(N)=C(C#N)C(c3ccccc3)C3=C2CCCC3=O)sc2c1CCCC2 (stereo not given)	TEAD-YAP inh 54
COc1ccc(C(=O)/C(=C/N2C=CC=CC2=C(C#N)C#N)c2ccco2)cc1	TEAD-YAP inh 47.6
COc1ccc(CC(=O)Nc2cc(-c3cn[nH]c3)ccn2)cc1	TEAD-YAP inh 91.5
Cc1ccc(-n2c(C)cc(/C=C3/SC(=O)N(C)C3=O)c2C)cc1	none
Oc1ccc(CCNc2ncnc3nc(N4CCN(c5ccccn5)CC4)[nH]c23)cc1	TEAD-YAP inh 39
COc1cccc(C2=NC(c3ccc(Br)cc3)NC(c3cc(Br)ccc3O)C2)c1 (stereo not given)	none
O=C(COC(=O)c1cc(O)c(O)c(O)c1)Nc1ccc(F)cc1	MITF primary 67.9
N#Cc1c(NC(=O)c2cccc3ccccc23)sc2c1CCC2	TEAD-YAP inh 58.1
O=C(O)c1cc([N+](=O)[O-])ccc1C(=O)Nc1cccc(O)c1	none
CCc1c(-c2ccccc2)n(CCO)c2nc3c(c(=O)n(C)c(=O)n3C)n12	TEAD-YAP inh 64.3
O=C(CCC(=O)c1ccc2c(c1)OCCO2)NNC(=O)c1cc(-c2ccccc2)n[nH]1	none
NC1=NC(=O)/C(=C/c2cc(O)ccc2Cl)S1	TEAD-YAP inh 39
COc1cc(CNc2ccc3c(c2)CCN3C(C)=O)cc(OC)c1OC	TEAD-YAP inh 67
O=C1C(=O)N(CCc2ccccc2)C(c2ccc(F)cc2)/C1=C(/O)c1ccc(Cl)cc1 (stereo not given)	none
CCCCc1ccc(N/C(N)=N/c2nc(C)cc(C)n2)cc1	TEAD-YAP inh 54
CCN1CCN(C(CC(C)C)c2nnnn2Cc2ccc(F)cc2)CC1 (stereo not given)	TEAD-YAP inh 52.9
CCCCCNC(=O)C(=O)NCC1CCCN1S(=O)(=O)c1ccc(C)cc1 (stereo not given)	TEAD-YAP inh 49
COc1ccc(-c2c(C)oc3cc(OCC(=O)OC(C)C)ccc3c2=O)cc1OC	none
O=C(Nc1ccccc1F)c1cnc2ccccn2c1=O	TEAD-YAP inh 54.3
COc1ccc(O)c(C(=O)CC(=O)c2ccccc2)c1	TEAD-YAP inh 55
COC(=O)N1CCc2ccccc21	none
COc1ccc(CN2CCOCC2)c(OC)c1	none
CC(C)CS(=O)(=O)C1=NSC2=NC(=O)/C(=C\c3ccc(Br)o3)C(=N)N21	MITF primary 77
Cc1cccc(-n2ncc3c(NC4CCCCCC4)ncnc32)c1	TEAD-YAP inh 47
CC(=O)c1cccc(-c2ncc(C(=O)NC3CC3)s2)c1	none
Cc1ccc(C(=O)c2sc3nc(C)ccc3c2N)c(C)c1	TEAD-YAP inh 37
CCCN1CCN(C(c2cc3cc(CC)ccc3[nH]c2=O)c2nnnn2CCOC)CC1 (stereo not given)	none
COC(=O)c1nc2n(n1)C(c1cc(OC)c(OC)c(OC)c1)C=C(c1cccs1)N2 (stereo not given)	TEAD-YAP inh 52
CC(C)n1cnc2c(NCCCN3CCCC3=O)nc(N3CCN(c4ccccn4)CC3)nc21	none
COc1ccc(CC2(CCC(=O)NCCc3ccc(F)cc3)CCC(=O)N2)cc1 (stereo not given)	none
O=c1[nH]nc(Cc2ccccc2)c2ccccc12	none
CSC1=C(C#N)C(c2cccs2)C2=C(CCCC2=O)N1 (stereo not given)	none

Bioassay records from PubChem BioAssay.
